# The source made the active and inactive calls. Unless noted, how the calls were made is not given here.
# Tests used:
# [1] = anti-His antibody binders, primary screen, artefact control for SMM control protein annotation, biochemical, small-molecule microarray, 635 nm fluorescence (AID 1128); conditions: anti-His Alexa647 antibody binding, higher = more signal;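 further: score merges feature fluorescence with signal-to-noise for each printed compound spot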
# [2] = tested on: Human papillomavirus type 1a E7 protein (residues 1-88); assay: HPV1a E7 small-molecule binders, primary screen, biochemical, small-molecule microarray, residues 1-88, 635 nm (AID 1129); conditions: small-molecule microarray binding, fluorescence 635 nm; higher = more signal
# [3] = molecular target: Focal adhesion kinase 1 (Homo sapiens) (UniProt Q05397); assay: small-molecule microarray binders of FAK, primary screen, biochemical, 635/667 nm fluorescence, BSA, DTT (AID 1130); conditions: PTK2 binding, 635 nm fluorescence, higher = more signal;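 further: composite of spot emission at 667 nm and signal to noise over triplicate slides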
# Chain of Focal adhesion kinase 1 (Homo sapiens) (Q05397 whole entry, looked up): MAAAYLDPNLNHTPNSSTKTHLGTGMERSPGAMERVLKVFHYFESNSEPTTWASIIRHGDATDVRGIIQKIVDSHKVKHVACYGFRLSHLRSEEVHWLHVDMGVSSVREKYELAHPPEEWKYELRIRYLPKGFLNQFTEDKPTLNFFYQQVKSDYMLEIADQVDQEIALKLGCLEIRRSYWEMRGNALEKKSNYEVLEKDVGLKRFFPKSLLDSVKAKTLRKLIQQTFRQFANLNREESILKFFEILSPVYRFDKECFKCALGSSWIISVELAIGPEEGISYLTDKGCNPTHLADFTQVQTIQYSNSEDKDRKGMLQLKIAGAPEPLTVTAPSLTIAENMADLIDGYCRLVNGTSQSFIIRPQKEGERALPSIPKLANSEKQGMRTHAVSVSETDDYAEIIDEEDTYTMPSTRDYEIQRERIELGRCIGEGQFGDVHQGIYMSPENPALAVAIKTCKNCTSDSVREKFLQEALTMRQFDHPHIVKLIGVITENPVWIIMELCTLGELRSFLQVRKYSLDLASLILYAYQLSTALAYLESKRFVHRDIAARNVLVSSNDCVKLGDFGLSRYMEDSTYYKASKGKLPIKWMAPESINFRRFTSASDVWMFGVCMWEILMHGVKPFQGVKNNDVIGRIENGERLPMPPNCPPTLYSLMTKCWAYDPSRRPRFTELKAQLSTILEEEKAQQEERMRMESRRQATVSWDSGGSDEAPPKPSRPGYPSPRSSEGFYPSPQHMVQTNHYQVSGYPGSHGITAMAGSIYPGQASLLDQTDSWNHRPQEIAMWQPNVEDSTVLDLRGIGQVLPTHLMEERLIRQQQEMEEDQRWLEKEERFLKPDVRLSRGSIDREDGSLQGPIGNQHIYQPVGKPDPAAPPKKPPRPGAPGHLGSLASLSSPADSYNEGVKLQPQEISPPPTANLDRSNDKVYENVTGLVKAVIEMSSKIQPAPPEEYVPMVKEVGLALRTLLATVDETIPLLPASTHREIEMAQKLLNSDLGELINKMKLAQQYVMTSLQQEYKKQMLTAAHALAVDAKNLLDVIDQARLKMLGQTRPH
# [4] = tested on: Fibrinogen (Alexa647-labelled); assay: fibrinogen binders on compound microarrays, profiling panel, artefact control for SMM control-protein annotation, biochemical, small-molecule microarray, 635/667 nm fluorescence (AID 1131); conditions: fibrinogen-A647 binding fluorescence, higher = more signal;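 further: z-score merges 667 nm fluorescence with per-spot signal-to-noise over triplicate slides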
# [5] = molecular target: Follistatin (Homo sapiens) (UniProt P19883); assay: follistatin binders on small-molecule microarrays, primary screen, biochemical, small-molecule microarray, 635/667 nm fluorescence (AID 1132); conditions: FST binding, 635 nm fluorescence, higher = more signal
# Chain of Follistatin (Homo sapiens) (P19883 whole entry, looked up): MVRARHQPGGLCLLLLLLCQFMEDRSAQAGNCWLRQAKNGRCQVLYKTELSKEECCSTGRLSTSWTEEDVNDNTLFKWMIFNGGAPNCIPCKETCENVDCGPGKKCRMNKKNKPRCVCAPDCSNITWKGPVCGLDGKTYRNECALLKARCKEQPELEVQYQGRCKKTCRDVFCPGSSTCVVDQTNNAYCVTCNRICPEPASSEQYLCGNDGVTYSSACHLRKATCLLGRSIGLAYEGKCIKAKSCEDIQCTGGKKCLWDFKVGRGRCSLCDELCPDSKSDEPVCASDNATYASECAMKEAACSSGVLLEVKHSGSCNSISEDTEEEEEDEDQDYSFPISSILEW
# [6] = molecular target: Fibroblast growth factor 2 (Homo sapiens) (UniProt P09038); assay: FGF2 binders on small-molecule microarrays, primary screen, biochemical, small-molecule microarray, 635/667 nm fluorescence (AID 1133); conditions: small-molecule microarray binding, FGF2, fluorescence 635/667; higher = more signal
# Chain of Fibroblast growth factor 2 (Homo sapiens) (P09038 whole entry, looked up): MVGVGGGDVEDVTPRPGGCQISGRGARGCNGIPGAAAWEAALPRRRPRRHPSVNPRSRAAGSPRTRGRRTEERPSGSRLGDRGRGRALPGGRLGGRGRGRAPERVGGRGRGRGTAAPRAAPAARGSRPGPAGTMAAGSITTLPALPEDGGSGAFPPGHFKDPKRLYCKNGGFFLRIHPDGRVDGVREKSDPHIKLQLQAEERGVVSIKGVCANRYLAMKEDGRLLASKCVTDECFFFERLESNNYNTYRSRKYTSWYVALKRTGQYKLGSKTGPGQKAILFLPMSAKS
# [7] = mitochondrial membrane potential change in A549 cells, profiling panel, cell-based, JC-1 fluorescence, basal, 24 h, 100 nL (AID 1138); conditions: higher = more signal;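 further: A549 lung adenocarcinoma cells under basal conditions with no added stimulus; test concentration not given here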
# Lefty1 = Lefty1 binders on small-molecule microarrays, primary screen, biochemical, small-molecule microarray, 635/667 nm fluorescence (AID 1139); conditions: small-molecule microarray binding, fluorescence 635/667; higher = more signal
# [8] = tested on: wheat germ agglutinin (Triticum aestivum), Alexa647-labelled; assay: wheat germ agglutinin binders on compound microarrays, profiling panel, artefact control for SMM control-protein annotation, biochemical, small-molecule microarray, 635/667 nm fluorescence (AID 1140); conditions: WGA-A647 binding, 635 nm fluorescence, higher = more signal;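 further: score merges 667 nm feature emission with signal to noise over triplicate slides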
# [9] = molecular target: Luciferin 4-monooxygenase (Photinus pyralis) (UniProt P08659); assay: firefly luciferase enzyme inhibitors, primary screen, biochemical, luminescence, purified enzyme, 2006 set (AID 1141); conditions: SteadyGlo luminescence, 30 min, higher = more signal, called active from +8 up or from −8 down;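 further: cell-free assay with purified firefly luciferase at 100 ng per well in PBS; test concentration not given here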
# Chain of Luciferin 4-monooxygenase (Photinus pyralis) (P08659 whole entry, looked up): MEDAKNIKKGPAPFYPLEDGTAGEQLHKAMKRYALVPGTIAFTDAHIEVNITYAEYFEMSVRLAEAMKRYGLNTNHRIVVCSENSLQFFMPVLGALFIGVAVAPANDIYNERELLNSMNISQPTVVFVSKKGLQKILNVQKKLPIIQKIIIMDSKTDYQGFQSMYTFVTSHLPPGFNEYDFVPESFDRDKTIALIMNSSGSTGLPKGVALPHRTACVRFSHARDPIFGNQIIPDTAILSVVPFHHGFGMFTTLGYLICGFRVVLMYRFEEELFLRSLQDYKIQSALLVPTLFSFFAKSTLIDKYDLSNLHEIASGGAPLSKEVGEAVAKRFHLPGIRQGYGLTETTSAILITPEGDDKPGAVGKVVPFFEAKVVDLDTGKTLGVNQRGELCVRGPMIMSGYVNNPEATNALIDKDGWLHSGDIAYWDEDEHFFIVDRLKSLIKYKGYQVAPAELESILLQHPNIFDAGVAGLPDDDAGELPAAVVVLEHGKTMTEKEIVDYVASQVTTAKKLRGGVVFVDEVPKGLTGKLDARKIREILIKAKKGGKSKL
# [10] = tested on: Wnt5a (protein binding on small-molecule microarray); assay: Wnt5a binders on small-molecule microarray, primary screen, biophysical, 635/667 nm fluorescence (AID 1142); conditions: 635 nm fluorescence, higher = more signal;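 further: fluorescence read at 667 nm with signal to noise per printed feature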
# [11] = cell viability in Huh7 cells, primary screen, cytotoxicity control for HCV replication inhibitor project, CellTiter-Glo luminescence, basal, 48 h (AID 1143); conditions: Huh7 HCV replicon, higher = more signal, called active from +8 up or from −8 down;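 further: Huh7 hepatoma cells carrying a hepatitis C replication reporter with no stimulus; test concentration not given here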
# [12] = P. aeruginosa biofilm formation inhibitors, primary screen, PAO1 strain, BacTiter-Glo luminescence, LB-PBS (AID 1144); conditions: 12 h, higher = more signal
# [13] = CREB reporter modulators without forskolin, primary screen, cell-based, PC12, CRE-LacZ reporter, unstimulated (AID 1145); conditions: no forskolin, luminescence, 4.5 h, higher = more signal, called active from +8 up or from −8 down
# [14] = CREB reporter modulators under forskolin, primary screen, cell-based, PC12, CRE-LacZ reporter, forskolin-stimulated (AID 1146); conditions: luminescence, 4.5 h, higher = more signal, called active from +8 up or from −8 down;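 further: PC12 cells with 6xCRE LacZ reporter stimulated by forskolin 10 µM; beta-galactosidase reporter signal reflecting CREB driven transcription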
# [15] = molecular target: Streptavidin (Streptomyces avidinii) (UniProt P22629); assay: streptavidin binders on small-molecule microarray, primary screen, artefact control for SMM compound annotation, biophysical, 635/667 nm fluorescence (AID 1147); conditions: streptavidin binding, higher = more signal;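 further: signal reflects streptavidin binding to arrayed compounds as a control protein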
# Chain of Streptavidin (Streptomyces avidinii) (P22629 whole entry, looked up): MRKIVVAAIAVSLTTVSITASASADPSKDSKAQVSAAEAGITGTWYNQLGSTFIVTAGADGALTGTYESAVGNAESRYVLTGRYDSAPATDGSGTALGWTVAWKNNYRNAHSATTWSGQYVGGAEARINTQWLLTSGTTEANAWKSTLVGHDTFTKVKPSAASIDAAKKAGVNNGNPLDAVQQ
# [16] = small-molecule binders of probe aInhba, primary screen, biochemical, small-molecule microarray, 635/667 nm fluorescence (AID 1148); conditions: higher = more signal;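 further: score merges 667nm spot fluorescence with signal-to-noise for antibody binding to printed compounds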
# Torsin-1A (Homo sapiens) [17] = molecular target: Torsin-1A (Homo sapiens) (UniProt O14656); assay: torsin A binders from cell lysate, primary screen, small-molecule microarray, wild-type, 635/667 nm (AID 1149); conditions: COS7 hTOR1A-WT lysate, 635 nm fluorescence, higher = more signal
# Chain of Torsin-1A (Homo sapiens) (O14656 whole entry, looked up): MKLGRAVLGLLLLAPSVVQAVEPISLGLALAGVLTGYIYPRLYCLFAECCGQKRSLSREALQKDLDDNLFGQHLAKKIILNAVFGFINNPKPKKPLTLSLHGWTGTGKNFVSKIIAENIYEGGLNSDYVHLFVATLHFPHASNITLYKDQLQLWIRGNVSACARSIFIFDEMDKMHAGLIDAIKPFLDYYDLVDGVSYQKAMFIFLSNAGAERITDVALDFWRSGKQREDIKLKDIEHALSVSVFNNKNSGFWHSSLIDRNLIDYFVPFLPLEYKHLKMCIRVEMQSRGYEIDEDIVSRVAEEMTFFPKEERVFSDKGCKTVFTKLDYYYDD
# Torsin-1A (Homo sapiens) [18] = molecular target: Torsin-1A (Homo sapiens) (UniProt O14656); assay: small-molecule binders of mutant TOR1A in lysate, primary screen, cell lysate, small-molecule microarray, COS7 lysate, 635/667 nm fluorescence (AID 1150); conditions: COS7 hTOR1A mutant lysate, 635 nm fluorescence, higher = more signal;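 further: score pools 667 nm emission and signal to noise measuring lysate protein binding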
# [19] = tested on: Sonic hedgehog protein (Shh); assay: small-molecule binders of Shh protein, primary screen, biochemical, small-molecule microarray, 635/667 nm fluorescence (AID 1151); conditions: small-molecule microarray binding, 635 nm fluorescence; higher = more signal;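 further: Shh protein binding to compounds spotted on small-molecule microarray slides; score combines spot fluorescence intensity with signal-to-noise across triplicate slides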
SMILES,composite z-score [1],composite z-score [2],composite z-score [3],composite z-score [4],composite z-score [5],composite z-score [6],z-score [7],composite z-score (Lefty1),composite z-score [8],z-score [9],composite z-score [10],z-score [11],z-score [12],z-score [13],z-score [14],composite z-score [15],composite z-score [16],composite z-score (Torsin-1A (Homo sapiens) [17]),composite z-score (Torsin-1A (Homo sapiens) [18]),composite z-score [19]
CN1C(=O)C2C(C1=O)C1C=C(c3ccc(CO)cc3)C2C(C2CC2)N1Cc1sc2ccccc2c1Cl (stereo not given),3.31,1.26,1.89,0.982,0.968,1.06,2.26,0.453,1.25,-1.75 (inactive),0.567,-3.96 (inactive),0.277 (inactive),2.75 (inactive),-0.825 (inactive),2.1,0.432,1.08,1.57,0.25
COc1cc(CO)cc(I)c1O[C@H]1C=C(C(=O)NCCO)C[C@@H](N(CCc2cccc(F)c2)C(=O)CCC2CCCC2)[C@@H]1O,2.62,1.19,0.218,0.819,1.46,1.76,-0.172,1.49,0.524,1.38 (inactive),1.38,-6.09 (inactive),-0.986 (inactive),6.93 (inactive),-0.374 (inactive),0.628,0.0872,0.727,1.26,1.89
CN1C(=O)C2C(C1=O)C1C=C(c3ccc(CO)cc3)C2C(C2CC2)N1Cc1cc2c(cc1Br)OCO2 (stereo not given),2.81,1.23,1.47,0.976,1.23,0.784,1.34,0.175,1.18,-1.9 (inactive),0.164,-5.17 (inactive),-0.401 (inactive),0.622 (inactive),-1.62 (inactive),1.75,0.138,1.16,1.65,0.796
C[N+](C)(C)CCCC[C@@H]1NC(=O)[C@H]2C[C@@H](C(=O)O)[C@@H](c3cccc(OCCO)c3)N2C1=O,3.61,1.21,2.21,0.973,1.15,0.9,0.455,0.804,1.57,-0.317 (inactive),1.93,0.0605 (inactive),0.308 (inactive),-0.138 (inactive),0.629 (inactive),3.77,0.893,1.95,2.13,1.4
COC(=O)[C@@]1(Cc2ccccc2)[C@H]2c3cc(C(=O)N(C)C)n(Cc4ccccc4)c3C[C@H]2CN1C(=O)c1ccccc1,1.21,1.13,0.614,0.839,0.241,-0.605,0.458,-0.0169,1.04,1.66 (inactive),0.347,-0.513 (inactive),0.0307 (inactive),0.776 (inactive),1.08 (inactive),1.68,0.209,-0.314,0.766,-0.867
O=C(NCc1ccccc1)[C@@H]1c2ccccc2C(=O)N(Cc2cc(F)cc(C(F)(F)F)c2)[C@H]1c1ccc(CO)cc1,2.54,1.19,0.187,0.571,1.27,0.339,1.45,0.61,0.144,-1.13 (inactive),0.0748,-1.26 (inactive),0.339 (inactive),-0.0888 (inactive),-1.61 (inactive),0.0709,0.0227,0.484,0.426,1.15
CCCCCN1CC=CC23O[C@@H]4C=CCCOC(=O)C4[C@H]2C(=O)N(CCCO)[C@@H]3C1=O (stereo not given in full),0.199,-0.388,-0.572,-0.677,-0.182,-0.311,-0.891,-0.364,0.0083,0.126 (inactive),-0.309,-2.45 (inactive),-1.06 (inactive),-0.492 (inactive),-0.285 (inactive),-0.559,-0.128,-0.0271,-1.09,0.4
O=C1C2C=CC(C(O)c3cccc4ccccc34)N(n3cnnc3)C2C(=O)N1Cc1ccccc1 (stereo not given),0.968,-0.0247,0.699,0.798,0.355,0.406,-0.94,0.302,0.872,1.06 (inactive),1.24,0.251 (inactive),0.878 (inactive),0.425 (inactive),0.972 (inactive),0.225,1.28,0.104,-0.0432,0.177
CN1C(=O)C2C=CC(C(O)C(C)(C)C)N(Nc3ccccc3)C2C1=O (stereo not given),0.218,-0.178,0.694,-0.0163,-0.288,-0.695,0.31,-1.06,-0.062,0.856 (inactive),0.04,1.07 (inactive),-0.101 (inactive),0.24 (inactive),0.124 (inactive),0.0034,-0.157,0.392,-0.419,-0.624
C=CCN1C(=O)[C@@]2(O[C@@H](CCO)[C@H]([Si](C)(C)c3ccc(OC)cc3)[C@H]2C)c2cc(N3C(=O)COc4ccccc43)ccc21,1.52,1.02,0.346,0.578,0.25,0.27,-0.839,0.0865,0.577,-0.401 (inactive),0.564,-7.99 (inactive),0.798 (inactive),26 (active),-4.06 (inactive),0.83,-0.101,-0.048,-0.0358,0.531
O=C1OCCC/C=C\[C@H]2OC34C=CCN(Cn5nnc6ccccc65)C(=O)[C@H]3N(CCCO)C(=O)[C@@H]4C12 (stereo not given in full),3.1,-0.162,-0.0245,-1.94,-0.99,-1.06,-0.275,-0.517,-0.107,0.656 (inactive),-0.8,0.464 (inactive),-0.354 (inactive),-0.623 (inactive),0.168 (inactive),-1.29,-0.182,-2.04,1.14,-0.144
O=C1OCCC=C[C@H]2OC34C=CCN(CCN5CCOCC5)C(=O)[C@H]3N(CCO)C(=O)[C@@H]4C12 (stereo not given in full),1.07,-0.793,-0.379,0.236,1.11,0.785,-0.849,0.648,0.418,-0.0527 (inactive),-0.141,0.473 (inactive),0.329 (inactive),-0.358 (inactive),-0.0338 (inactive),-0.983,-0.168,-0.23,0.0141,0.731
O=C(N1CCCCC1)[C@]1(CCS(=O)(=O)c2ccccc2)N=C(c2ccc(OCCCO)cc2)O[C@@H]1c1ccccc1,3.05,1.22,1.29,0.949,1.18,0.619,-0.913,0.211,1.31,-0.149 (inactive),0.497,-5.48 (inactive),0.13 (inactive),1.16 (inactive),-0.526 (inactive),0.721,0.461,0.608,0.885,0.624
C=CCOC(=O)[C@H]1[C@@H]2C(=O)O[C@@H](c3ccccc3)[C@@H](c3ccccc3)N2[C@@H](c2ccc(OCCOC(=O)[C@H]3C[C@H]4C(=O)N[C@@H](CCCC[N+](C)(C)C)C(=O)N4[C@H]3c3ccc(O)cc3)cc2)[C@]12C(=O)Nc1ccccc12,0.94,-0.0508,0.193,0.252,1.16,0.703,0.193,0.653,0.22,-1.28 (inactive),0.0385,-0.236 (inactive),-0.968 (inactive),-1.62 (inactive),-1.06 (inactive),-0.22,-0.258,0.475,0.846,1.18
O=C(NCC(O)CO)[C@@]1(Cc2ccccc2)N=C(c2ccc(OCCCO)cc2)O[C@H]1c1ccccc1 (stereo not given in full),3.21,1.2,0.0855,0.956,1.29,0.331,1.44,-0.836,0.922,-1.6 (inactive),0.626,-2.66 (inactive),-0.473 (inactive),3.33 (inactive),0.768 (inactive),0.993,1.03,0.477,1.23,-0.959
COC(=O)c1c2oc(c1C(=O)OC)C(=O)N[C@H](Cc1ccccc1)Cn1nncc1C1(CCCCC1)NC(=O)N[C@H](CO)CC2,0.265,0.275,0.13,-0.0472,0.373,0.1,3.5,0.553,-0.0322,-0.676 (inactive),0.159,-0.11 (inactive),-0.318 (inactive),1.75 (inactive),0.154 (inactive),0.412,0.0154,-0.0688,-0.0459,0.798
CC(C)N1C(=O)c2ccccc2[C@](C)(C(=O)NC2CC2)[C@@H]1c1ccc(CO)cc1,1.58,0.875,-0.118,0.803,1.12,0.507,0.378,0.0517,0.497,1.34 (inactive),0.204,-0.997 (inactive),-0.723 (inactive),0.118 (inactive),0.957 (inactive),-0.166,-0.2,1.11,0.74,0.889
CN(C)CCCC[C@@H]1NC(=O)[C@H]2C[C@@H](C(=O)NCCCCCNC(=O)CS)[C@@H](c3ccc(O)cc3)N2C1=O,0.504,-0.54,-0.0308,-0.293,0.756,0.421,0.64,-0.78,-0.128,-1.25 (inactive),-0.22,-0.0046 (inactive),-0.315 (inactive),0.683 (inactive),-0.0503 (inactive),-0.175,-0.208,-0.217,0.239,0.0878

# — PubChem BioAssay
